Screen size: about 2,100 compounds; about 1,100 (52%) were called active. Inconclusive results (about 27%) are left out. So high a share suggests a set chosen from earlier hits. The list shows a part of the results. Values without a mark were called inactive. The call rests on the fitted dose curve; in most records, active means well fitted inhibition curve with a large enough effect; inconclusive means small, poorly fitted or top-dose-only effect; inactive means no such curve, though single readings can be large or run the other way.
Biological target: DNA dC->dU-editing enzyme APOBEC-3G (Homo sapiens) (UniProt Q9HC16)
Assay: qHTS for inhibitors of Vif-A3G interactions: Cherry picks counterscreen;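 further: hits raise yellow fluorescence by blocking Vif-driven A3G-eYFP degradation; nearly all actives have a fitted effect of over 70% in size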;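 on max response: max response given as percent of control signal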
Conditions: HeLa A3G-eYFP + Vif (tagged APOBEC3G with the HIV-1 protein that degrades it), eYFP fluorescence, 24 h
In short: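 HeLa cells stably expressing A3G-eYFP and Vif were treated for 24 h at 37 deg C with compounds at several concentrations; yellow fluorescence (Ex 488 nm, Em 500-530 nm) read by Acumen Explorer, MG132 as positive control.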
Potency means the concentration at half of the fitted maximal effect.

Sequence of DNA dC->dU-editing enzyme APOBEC-3G (Homo sapiens) (Q9HC16 whole entry, looked up): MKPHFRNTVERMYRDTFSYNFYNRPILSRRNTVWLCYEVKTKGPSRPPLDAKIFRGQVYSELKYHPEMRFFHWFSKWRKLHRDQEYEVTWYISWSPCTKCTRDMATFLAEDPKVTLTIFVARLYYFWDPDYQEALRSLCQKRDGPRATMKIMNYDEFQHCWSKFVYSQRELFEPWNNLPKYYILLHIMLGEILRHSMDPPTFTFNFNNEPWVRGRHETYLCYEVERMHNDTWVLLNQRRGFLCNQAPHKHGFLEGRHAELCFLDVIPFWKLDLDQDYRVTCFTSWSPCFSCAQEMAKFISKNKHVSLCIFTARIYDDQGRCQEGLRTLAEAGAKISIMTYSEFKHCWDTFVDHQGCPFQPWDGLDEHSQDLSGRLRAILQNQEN

SMILES	max response [%]	Potency
Cc1cccc(N=C2NC(=O)/C(=C/c3cccn3C)S2)c1	-23.6	
C[C@H]1CN([C@@H](C)CO)C(=O)Cc2cc(NC(=O)CCC(F)(F)F)ccc2O[C@H]1CN(C)S(=O)(=O)c1ccc(F)cc1		7.9 µM (active)
CCOC(=O)c1sc(NC(=S)NC(=O)c2ccco2)nc1C	-15.3	
N#C/C(=C\c1cccc(O)c1)c1nc2ccccc2o1		7.04 µM (active)
O=C(NCCC1=CCCCC1)C1CCC(CNc2nc(=S)[nH]c3ccccc23)CC1 (stereo not given)	-2.72	
O=Cc1sc(Nc2ccccc2)nc1Cl		20.6 µM (active)
N#CCSc1ccccc1NC(=O)CN1C(=O)C2CC=CCC2C1=O (stereo not given)		11.2 µM (active)
COc1cc(/C=C/C(=O)c2ccc3c(c2)OCCO3)cc(Br)c1OCC(=O)N(C)C		14 µM (active)
COc1cc(-c2noc(C)c2C#Cc2ccc(N)cc2)cc(OC)c1OC		0.444 µM (active)
COc1cccc(N2CC(O)=C(c3nc4ccccc4c(=O)[nH]3)C2=N)c1		2.23 µM (active)
COc1ccc(S(=O)(=O)Nc2cc(Sc3ncn[nH]3)c(O)c3ccccc23)cc1	-11.5	
CCOC(=O)c1csc(NC(=O)c2cc(-c3ccccn3)nc3ccccc23)n1	-7.52	
COc1ccc(C(=O)C[n+]2cccc3cc(Cl)ccc32)cc1		16.4 µM (active)
COc1ccccc1NS(=O)(=O)c1cc([N+](=O)[O-])ccc1N/N=C/c1c[nH]c2ccccc12		9.2 µM (active)
COCCN1C(=O)/C(=C/c2ccc(N3CCCC3)cc2)SC1=S		7.31 µM (active)
COc1ccc(NC(=O)CSc2ccc3c4c(cccc24)C(=O)c2ccccc2-3)cc1		14.6 µM (active)
Cc1ccc(-c2cc(NC=O)c3ncc(-c4cnn(C)c4)n3c2)cc1		3.14 µM (active)
Cc1ccc(C=Nc2ccccc2C(N)=O)s1		2.5 µM (active)
Cc1cc(N2CCCC2)ccc1/C=C1\NC(=S)N(C)C1=O		1.64 µM (active)
CCCN1C(=O)/C(=C/C=C2\N(CC)c3ccccc3C2(C)C)SC1=S		1.58 µM (active)
O=C1COc2ccc(C(=O)CSc3nc4ccccc4c(=O)n3-c3ccc(Cl)c(Cl)c3)cc2N1		18.4 µM (active)
Cc1ccc(C(=O)N/C(=C/c2ccc(-c3ccc([N+](=O)[O-])cc3)o2)C(=O)NCCCN(C)C)cc1		15.8 µM (active)
Cc1ccc(O)c(Nc2c3ccccc3nc3ccccc23)c1	10.9	
Cc1ccc(C(=O)Nc2sc(Cc3ccc4c(c3)OCO4)c(C)c2C(N)=O)cc1		18.4 µM (active)

SMILES	max response [%]	Potency
Cc1cccc(-c2noc(-c3ccc(NCc4ccco4)c([N+](=O)[O-])c3)n2)c1		20.6 µM (active)
CCOC(=O)CCSc1nc(C)cc(C(F)(F)F)c1C#N		12.5 µM (active)
Cc1cc(=O)oc2cc(OCC(=O)N3c4ccccc4CC3C)ccc12 (stereo not given)		4.44 µM (active)
N#C/C(=C\c1ccc(N2CCOCC2)o1)C(=O)NCCc1ccccc1		3.26 µM (active)
Cc1cccc(OCCOc2ccccc2C=C(C#N)C#N)c1		22.3 µM (active)
CCCCn1c(N)c(N(CC(C)C)C(=O)Cc2ccc(S(=O)(=O)N3CCOCC3)s2)c(=O)[nH]c1=O		18.4 µM (active)
CC(=O)c1sc2nc(-c3cccs3)cc(C(F)(F)F)c2c1N		13 µM (active)
CN(C)c1ccc(/C=C/C(=O)c2c(O)c3ccccc3oc2=O)cc1		1.3 µM (active)
O=C(O)c1ccc(N/N=C/C(Br)=C/c2ccccc2)cc1	24.8	
CCSc1nnc(-c2sc3nnc(-c4ccccc4)c(-c4ccccc4)c3c2N)o1		4.61 µM (active)
CNC(=S)N/N=C/c1ccc(N2CCOCC2)s1	10.6	
COc1ccc(N=Cc2oc3ccc4ccccc4c3c2O)cc1		18.4 µM (active)
Nc1nn(-c2ccccc2)c(N)c1N=Nc1ccccc1		8.86 µM (active)
COc1ccc2c(c1)c(C(=O)N/N=C/c1ccc(Cl)cc1)c(C)n2C		12.5 µM (active)
CC(=O)c1ccc(-c2ccc(C(=O)Nc3nc(-c4ccccn4)cs3)o2)cc1		12.5 µM (active)
Cc1ccc2c(/C=C/c3c[nH]c4ccccc34)ccnc2c1C		5.8 µM (active)
O=C(N/N=C/C=C/c1ccco1)c1ccncc1	0.191	
COc1ccc(S(=O)(=O)NN(C)c2nc(C(F)(F)F)nc3ccccc23)cc1		7.04 µM (active)
COc1ccc2o/c(=N/NC(=O)c3cccs3)c(C(N)=O)cc2c1		12.5 µM (active)
CCOC(=O)c1[nH]c(C)c(C(=O)Nc2ccccc2F)c1C		3.53 µM (active)
COc1ccc2c(n1)Sc1nc3ccccc3nc1N2		3.26 µM (active)
O=C(Nc1ccccc1-c1nc2ccccc2[nH]1)c1ccc(N2C(=O)CCC2=O)cc1		18.4 µM (active)
COc1ccccc1N=C(C)C1=C(O)CC(c2ccccc2)CC1=O (stereo not given)		0.559 µM (active)
C[C@]12CCC[C@H](O1)c1c(cc3c(c1O)C(=O)c1c(O)cc(O)cc1C3=O)O2		16.4 µM (active)

SMILES	max response [%]	Potency
NC(=S)N/N=C/c1cccc(O)c1O	3.32	
CC(=O)Nc1ccc(S(=O)(=O)Nc2nc3ccccc3nc2Nc2ccc3ccccc3c2)cc1	-17.6	
COc1cc(/C=C2\SC(=S)N(NC(=O)c3ccccc3OC)C2=O)ccc1O	-17.8	
CN(C)c1ccc(/C=C/c2ccnc3ccc(N)cc23)cc1		18.4 µM (active)
COc1cccc(N2CCN(Cc3nc4scc(-c5ccccc5)c4c(=O)[nH]3)CC2)c1		12.5 µM (active)
COc1cccc(CNCCSc2nnnn2C)c1OCc1ccc(F)cc1	2.02	
Cc1ccc2nc(/C(C#N)=C/c3ccc(-c4ccccc4C(=O)O)o3)[nH]c2c1	43.5	
O=C(NC(=S)N1CCN(c2ccccn2)CC1)c1ccccc1	-0.54	
CCCC(=O)NC1=C(Cl)C(=O)c2ccccc2C1=O	62.1	
O=S(=O)(Nc1nc2ccccc2nc1OCC(F)(F)F)c1cccs1	-0.0016	
CC[n+]1ccccc1/C=C1\Sc2ccc(C)cc2N1C		20.6 µM (active)
Cc1coc(NC(=O)CSc2nc(-c3ccncc3)cc(C(F)(F)F)c2C#N)n1		16.4 µM (active)
COc1cccc(NC(=O)c2oc3ccc(S(=O)(=O)N4CCC5(CC4)OCCO5)cc3c2C)c1		23.1 µM (active)
CCOC(=O)N1CCN(c2c(NCc3ccc(F)cc3)c(=O)c2=O)CC1		14 µM (active)
Cc1cc(/C=C2\NC(=S)N(C)C2=O)ccc1N1CCCC1		5.59 µM (active)
S=C(NN=Cc1ccccn1)Nc1ccccn1	20.1	
C=CCN1C(=O)c2cccc3c(N4CCCCC4)ccc(c23)C1=O		18.4 µM (active)
Fc1ccc(CNc2nc3ccccc3n3nnnc23)cc1		23.1 µM (active)
COc1cc2c(cc1OC)C(C)N(C(=O)c1cc(C)on1)CC2 (stereo not given)		0.704 µM (active)
O=C1N/C(=C\c2ccccc2)c2ccccc21		0.994 µM (active)
CCCn1nc(C(=O)N2CC(=O)Nc3ccccc32)c2ccccc2c1=O		7.04 µM (active)
O=CNc1ccc2c3c(cccc13)-c1ccccc1-2		11.2 µM (active)
Cc1ccc(-n2nc3c(N4CCCC(C(=O)NCc5ccccc5C)C4)nnc(C)c3c2C)cc1 (stereo not given)	-1.78	
Cc1cc(N)cc(C)c1-c1c(Br)cc(N)cc1Br		8.86 µM (active)

SMILES	max response [%]	Potency
CC1Sc2ccc(C(=O)NCc3ccccn3)cc2NC1=O (stereo not given)	3.16	
COc1cc2c(c(OC)c1OC)-c1ccc(N(C)CC(OC)OC)c(=O)cc1[C@@H](NC(C)=O)CC2		0.559 µM (active)
CCCn1c(CN2CCN(C(=O)OCC)CC2)nc2cc(NC(=O)C(C)C)ccc21		11.2 µM (active)
CCN(CC)C(=O)c1ccc(/C=C/c2c[nH]c3ccccc23)[n+](C)c1		20.6 µM (active)
CCCCCCc1cc2cc(-c3nnc(-c4ccccc4OC)o3)c(=O)oc2cc1O		7.04 µM (active)
CC(C)(C)OC(=O)NCc1ccc(NC(=O)c2nc[nH]c2C(=O)NCCCNC(=O)c2[nH]cnc2C(=O)Nc2ccc(CNC(=O)OC(C)(C)C)cc2)cc1	4.7	
CC(=O)N/N=C/c1cc(C(C)(C)C)cc(/C=N/NC(C)=O)c1O		20.6 µM (active)
O=C(O)c1ccc(-c2ccc(/C=N/Nc3ccc([N+](=O)[O-])cc3)o2)cc1		15.8 µM (active)
Cc1ccc(NC(=S)NC(=O)c2ccc(F)cc2)cc1S(=O)(=O)Nc1cccc(Cl)c1	-21.2	
CC(=O)N1CCc2c(sc(NC(=O)CSc3ccccc3)c2-c2nc3ccccc3s2)C1		29.1 µM (active)
N#CC1=C(N)C(C#N)(C#N)[C@H](c2c(F)cccc2F)[C@H]2CC3(CC=C12)OCCO3		16.4 µM (active)
COc1cc(/C=C2\SC(=Nc3ccccc3)NC2=O)cc(Cl)c1O		3.66 µM (active)
CCOc1ccccc1C1CC(=O)NC2=C1C(=O)CCC2 (stereo not given)		12.5 µM (active)
CN(C)c1ccc(/C=C(/C#N)C(=O)NCc2ccccc2)o1		1.84 µM (active)
COc1ccc(-c2cnc3c(NC=O)cc(-c4cc(OC)c(OC)c(OC)c4)cn23)cc1OC		12.5 µM (active)
CCCC1=[N+](CC(=O)c2ccc(Br)cc2)CCn2cccc21	-25.2	
COc1ccc(CN2C(=O)C(C)Nc3ncnc(N4CCc5ccccc5C4)c32)cc1 (stereo not given)		3.53 µM (active)
COc1ccc(C2C(C#N)=C(N)Oc3c2ccc2cccnc32)cc1OC (stereo not given)		1.77 µM (active)
COc1cc(N2CCCC2)c(OC)cc1/C=C(/C#N)c1ccc(F)cc1		8.2 µM (active)
Cc1ccc2nc(-c3ccccn3)c(Nc3ccccc3C)n2c1	5.76	
CCN(CC)c1ccc2cc(-c3nnc(-c4cccc(Cl)c4)o3)c(=O)oc2c1		2.59 µM (active)
COc1cc(C=C2C(=O)c3ccccc3C2=O)cc(OC)c1OC	-6.19	
N#Cc1c(C(F)(F)F)cc(-c2cccs2)nc1SCC(=O)Nc1cccc(C(F)(F)F)c1		20.6 µM (active)
